# Test results taken from the supplement of paper PMC6607015.
# Counter-ions that a name gives are not always drawn.
# Assays:
# Details in all cases: compound concentration in added solution (µM; 5 µl added to 20 µl cells): 10; 18 h
# A431 [1] = assay: LBPA endosome anti-LBPA integrated intensity (sum per cell), Z-score; higher = more LBPA staining
# Procedure, shortened: (§1)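 The data are Z-scores, normalised in AcuityXpress, of integrated LBPA or filipin intensity in each cell, either whole-cell or restricted to LBPA endosomes. HeLa MZ or A431 cells, 3,500 per well in 20 µl, were seeded onto 5 µl of 10 µM compound solution in duplicate 384-well plates and incubated 18 h. Fixed cells were stained and imaged, with intensities extracted by MetaXpress segmentation.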
# HeLa MZ [2] = assay: as above
# Procedure, shortened: as §1
# A431 [3] = assay: whole-cell filipin (free cholesterol) integrated intensity, Z-score; higher = more cholesterol staining
# Procedure, shortened: as §1
# HeLa MZ [4] = assay: as above
# Procedure, shortened: as §1
# A431 [5] = assay: filipin (cholesterol) integrated intensity within LBPA endosomes, Z-score; higher = more cholesterol in LBPA endosomes
# Procedure, shortened: as §1
# HeLa MZ [6] = assay: as above
# Procedure, shortened: as §1
SMILES,LBPA endosome anti-LBPA integrated intensity (z-score) (A431 [1]),LBPA endosome anti-LBPA integrated intensity (z-score) (HeLa MZ [2]),whole-cell filipin (z-score) (A431 [3]),whole-cell filipin (z-score) (HeLa MZ [4]),filipin (z-score) (A431 [5]),filipin (z-score) (HeLa MZ [6])
CN1CCCCC1CCN1c2ccccc2Sc2ccc([S+](C)[O-])cc21 (stereo not drawn) [Mesoridazine besylate],0.975,2.18,0.066,0.244,0.618,1.37
CCCCOc1cc(C(=O)NCCN(CC)CC)c2ccccc2n1 [Dibucaine],2.05,2.71,2.14,1.5,2.29,2.2
COc1ccc(CC(C)NCC(O)c2ccc(O)c(NC=O)c2)cc1 (stereo not drawn) [Formoterol fumarate],-0.505,-1.42,0.171,-0.609,-0.478,-0.313
CCCCC(O)c1ccccc1 (stereo not drawn) [Fenipentol],-0.545,-0.11,-0.922,-0.426,-0.553,-0.613
O=C(O)CNC(=O)C(CS)Cc1ccccc1 (stereo not drawn) [Thiorphan],-0.785,-1.92,-0.897,-0.571,-0.691,-0.682
C=C1C[C@H]2[C@@H]3C=C(C)C4=CC(=O)CC[C@]4(C)[C@H]3CC[C@]2(C)[C@@]1(OC(C)=O)C(C)=O [Melengestrol acetate],1.2,1.67,2.08,1.46,1.58,1.05
CCC(C)(CN(C)C)OC(=O)c1ccccc1 (stereo not drawn) [Amyleine hydrochloride],-0.517,0.00392,-0.884,-0.337,-0.528,-0.471
C=C(CC)C(=O)c1ccc(OCC(=O)O)c(Cl)c1Cl [Ethacrynic acid],-0.359,-0.213,-0.0585,0.416,-0.423,-0.312
CN(C)CCCOc1nn(Cc2ccccc2)c2ccccc12 [Benzydamine hydrochloride],1.07,2.25,1.71,-0.196,1.63,0.942
COc1cc(C(=O)NCc2ccc(OCCN(C)C)cc2)cc(OC)c1OC [Trimethobenzamide hydrochloride],-0.218,-0.274,-0.94,-0.877,-0.32,-0.334
N=C(N)N1CCc2ccccc2C1 [Debrisoquin sulfate],-0.566,-0.193,-0.719,-0.695,-0.556,-0.606
O=S(=O)(O)CCS [Mesna],-0.366,0.0893,-0.163,0.141,-0.454,-0.55
CCC(=O)OCC(=O)[C@@]1(OC(=O)CC)[C@H](C)C[C@H]2[C@H]3[C@H]([C@@H](O)C[C@@]21C)[C@@]1(C)C=CC(=O)C=C1C[C@H]3Cl [Alclometasone dipropionate],-0.24,0.1,-0.316,-0.125,-0.325,-0.277
Nc1nc(F)nc2c1ncn2[C@@H]1O[C@H](CO)[C@@H](O)[C@@H]1O [Fludarabine],-0.338,1.27,0.904,1.82,-0.372,-0.595
C#C[C@]1(O)CC[C@H]2[C@@H]3CCC4=Cc5oncc5C[C@]4(C)[C@H]3CC[C@@]21C [Danazol],-0.455,-0.444,-0.615,-0.566,-0.449,-0.556
Cc1ccc(S(=O)(=O)NC(=O)NN2CCCCCC2)cc1 [Tolazamide],-0.639,-1.11,-0.852,-0.547,-0.571,-0.672
CN(C)CCCC1(c2ccc(F)cc2)OCc2cc(C#N)ccc21 (stereo not drawn) [Citalopram Hydrobromide],-0.329,1.58,0.204,0.212,-0.352,0.534
CC[N+](CC)(CC)CCC(O)(c1ccccc1)C1CCCCC1 (stereo not drawn) [Tridihexethyl chloride],-0.607,-0.578,-0.338,-0.512,-0.437,-0.697
C=CC1=C(C(=O)O)N2C(=O)[C@@H](NC(=O)/C(=N\OCC(=O)O)c3csc(N)n3)[C@H]2SC1 [Cefixime],-0.497,-0.00426,-0.828,-0.585,-0.573,-0.64
CCn1cc(C(=O)O)c(=O)c2cc(F)c(N3CCN(C)CC3)cc21 [Pefloxacine],-0.525,-0.713,-0.866,-1.02,-0.571,-0.621
OC(CCN1CCCCC1)(c1ccccc1)c1ccccc1 [Pridinol methanesulfonate salt],-0.0313,0.215,-0.378,-0.508,-0.23,-0.0603
C[N+]1(C)CCC(OC(=O)C(O)(c2ccccc2)C2CCCC2)C1 (stereo not drawn) [Glycopyrrolate],-0.432,-0.329,-0.296,-0.075,-0.498,-0.443
CN(C)CCCN1c2ccccc2CCc2ccc(Cl)cc21 [Clomipramine hydrochloride],3.59,1.91,1.1,-0.141,2.35,1.89
